Laboratory results as given in PubChem BioAssay (NCI).
This is part of a sample that, as a whole, favours compounds with a hit. Of some 79,000 tested, about 15% had one in any assay. The source made the active and inactive calls. No stated cut-off is given here; in the data, active means growth inhibition above about 70%; inactive means the rest.

Tests used:
[1] = NCI Yeast Anticancer Drug Screen. Data for the rad50 strain (AID 155);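 further: 0% = growth of vehicle-only cultures of the same strain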; conditions: S. cerevisiae rad50 strain growth inhibition; at 50.0 µM; stronger effect = higher value
Outline: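 Inhibition values express reduced yeast growth in compound-treated cultures relative to vehicle-treated controls.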

[2] = NCI Yeast Anticancer Drug Screen. Data for the mec2-1 strain (AID 157); conditions: S. cerevisiae mec2-1 strain, at 50.0 µM, stronger effect = higher value
Outline: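 Each compound was tested on mec2-1 yeast, a strain altered in DNA damage repair or cell cycle control. Growth inhibition is reported relative to vehicle.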

[3] = NCI Yeast Anticancer Drug Screen. Data for the sgs1 mgt1 strain (AID 161);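 further: 0% = growth of cultures given vehicle only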; conditions: S. cerevisiae sgs1 mgt1 strain, at 50.0 µM, stronger effect = higher value
Outline: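 Mutant yeast exposed to compound; growth scored against vehicle-only wells.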

[4] = NCI Yeast Anticancer Drug Screen. Data for the cln2 rad14 strain (AID 165);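 further: 0% = growth equal to vehicle treated cultures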; conditions: S. cerevisiae cln2 rad14 strain, at 50.0 µM, stronger effect = higher value
Outline: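 Test compounds were added to cln2 rad14 yeast cultures; inhibition of growth was then determined by comparison with vehicle treatment.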

[5] = NCI Yeast Anticancer Drug Screen. Data for the bub3 strain (AID 167); conditions: S. cerevisiae bub3 mutant strain, at 50.0 µM, stronger effect = higher value
Outline: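 Steps: expose the mutant yeast strain to compound; grow alongside vehicle-treated cultures; measure growth; express inhibition against the vehicle cultures.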

[6] = NCI Yeast Anticancer Drug Screen. Data for the mlh1 rad18 strain (AID 175); conditions: S. cerevisiae mlh1 rad18 strain growth inhibition; at 50.0 µM; stronger effect = higher value
Outline: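 Inhibition values reflect reduced growth of mutant yeast versus vehicle-treated controls following compound exposure; the mutations affect DNA damage repair.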

Measured: growth inhibition

CCC1(C(=O)O)NC(=O)NC1=O (stereo not given)
inactive: [1] -2.55% | [2] -11.6% | [3] -12.3% | [4] -8.95% | [5] 4.5% | [6] -4.25%

O=C(Cc1ccccc1)NC(=O)Nc1ccccc1
inactive: [1] -7.5% | [2] -10.2% | [3] -8.4% | [4] -0.15% | [5] -3.1% | [6] 0.4%

CC[O-].CC[O-].O=C([CH-]C(=O)c1ccccc1)CCCCCCC(=O)[CH-]C(=O)c1ccccc1.[Ti+4]
inactive: [1] -39.5% | [2] -13.7% | [3] -33.5% | [4] -4.7% | [5] 4.95% | [6] -17.7%

Cc1cc(C)c(Cc2c(C)cc(C)cc2C)c(C)c1
inactive: [1] 14.8% | [2] -25.6% | [3] 7.25% | [4] -2.85% | [5] 23.9% | [6] 13.9%

O=C1C2Nc3ccccc3N=C2OC1c1ccc(Cl)c(Cl)c1 (stereo not given)
inactive: [1] 10.1% | [2] -5.35% | [3] 15.7% | [4] 7% | [5] -4.8% | [6] 24.6%

C[N+](C)(C)CC(=O)NN
inactive: [1] 10.1% | [2] -0.8% | [3] -21.7% | [4] -17.6% | [5] -18% | [6] 38.6%

O/N=C(/CC(O)(C(F)(F)F)C(F)(F)F)c1ccccc1
inactive: [1] -9.1% | [2] -18% | [3] -7.9% | [4] -38.8% | [5] -6.9% | [6] 11.8%

BrC/C(=N\N1CCCCC1)c1ccc(Br)cc1
inactive: [1] 6.55% | [2] -7.95% | [3] -8.05% | [4] 24.6% | [5] 16.6% | [6] 14%

Cc1ccc(C2=Nc3cccc4cccc(c34)N2)cc1
inactive: [1] -40% | [2] -71.7% | [3] -26.3% | [4] 11.1% | [5] -2.2% | [6] -8.85%

O=C(C[N+]1(c2ccccc2)CCOCC1)c1ccccc1
inactive: [1] 28.4% | [2] 5.6% | [3] -13.8% | [4] 4.7% | [5] -4.25% | [6] 21.1%

O=C(Nc1ccc(Cl)cc1)c1cc2cc(N=Nc3ccc(Br)cc3)ccc2oc1=O
inactive: [1] -18.1% | [2] 9.75% | [3] -13.3% | [4] -1.65% | [5] -23.9% | [6] -6.65%

O=C(Nc1ncc([N+](=O)[O-])s1)c1cc(Cl)cc(Cl)c1
active: [3] 77.9% | [6] 74.3%
inactive: [1] 60.5% | [2] 61% | [4] 53% | [5] 57.5%

CS(=O)(=O)CCCCCCCCCCS(C)(=O)=O
inactive: [1] 9.45% | [2] 2.45% | [3] -4.35% | [4] -23.7% | [5] 5% | [6] 4.5%

Cn1c(=O)c2[nH]c(SCC(=O)O)nc2n(C)c1=O
inactive: [1] 7.45% | [2] 0.95% | [3] 3.35% | [4] -21.4% | [5] 7.6% | [6] -3.65%

C=CCN1C(=O)CC2[C@@H]3CCc4cc(O)ccc4C3CC[C@]2(C)C1=O (stereo not given in full)
inactive: [1] -0.65% | [2] -12.7% | [3] -7.6% | [4] 22.8% | [5] 8% | [6] 1.25%

COc1ccc2c(c1OC)C(O)N1CCc3cc4c(cc3C1=C2C(=O)c1ccccc1)OCO4 (stereo not given)
inactive: [1] 6.75% | [2] 14.2% | [3] 0.5% | [4] -5.3% | [5] 28.1% | [6] 22.8%

O=C(O)/C=C/C(=O)Nc1cccc(C(F)(F)F)c1
inactive: [1] -3.5% | [2] 0.35% | [3] -17.5% | [4] -6.85% | [5] -15.7% | [6] -9.7%

O=C(N=C1[Se]C(=Nc2ccccc2)C(=Nc2ccccc2)N1c1ccccc1)c1ccccc1
inactive: [1] 9.45% | [2] 5.1% | [3] 6.55% | [4] 20.6% | [5] 2.75% | [6] 3.25%

Cc1cc(C)c(-c2no/c(=N\S(=O)(=O)c3ccc(Cl)cc3)o2)c(C)c1
inactive: [1] -10% | [2] -4.1% | [3] 0.75% | [4] 26% | [5] -13.1% | [6] 3.85%

COc1cc2c(cc1OC)C(NC(C)C)CCCC2 (stereo not given)
inactive: [1] -7.6% | [2] 9.35% | [3] -13.8% | [4] -23.6% | [5] -7.7% | [6] -6.9%

CN(C)c1ccc(/C=c2\sc3nnc(Cc4ccccc4)n3c2=O)cc1
inactive: [1] -7.8% | [2] -13.6% | [3] -0.25% | [4] 11.1% | [5] 11.1% | [6] 1.35%

CC(=O)NCCCCNS(=O)(=O)c1ccc(C)cc1
inactive: [1] -16.1% | [2] -3.15% | [3] -17.4% | [4] -6.1% | [5] -0.7% | [6] 5.1%

CC(NNC(=S)N1CCN(c2ccccn2)CC1)c1cccc[n+]1[O-] (stereo not given)
inactive: [1] 9.6% | [2] 5.4% | [3] 3.8% | [4] -11.2% | [5] 6.55% | [6] 11.9%

CC1CC(c2ccccc2)S(=O)(=O)O1 (stereo not given)
inactive: [1] -5.9% | [2] -4.3% | [3] -3.7% | [4] -12.2% | [5] 35% | [6] -9.95%

CN1CCCn2c(nc3ccccc3c2=O)C1
inactive: [1] -1.4% | [2] -4.65% | [3] -5.55% | [4] 14.5% | [5] -0.5% | [6] -4.35%

COCCO[Si](OCCOC)(OCCOC)OCCOC
inactive: [1] 4.3% | [2] -10.2% | [3] -1.25% | [4] 11.9% | [5] 7.4% | [6] 10.2%

O=[N+]([O-])c1ccc(N/N=C/c2ccccc2Cl)c([N+](=O)[O-])c1
inactive: [1] 15.3% | [2] -9.55% | [3] -1.15% | [4] -22.4% | [5] 9.75% | [6] 27.3%

OC(CI)C1OCOC2COCOC21 (stereo not given)
inactive: [1] -3.2% | [2] 4.5% | [3] 13.1% | [4] -4% | [5] 16.1% | [6] -3.75%

O=S(=O)(Nc1ccc(Cl)cc1)c1ccc(F)cc1
inactive: [1] -9.45% | [2] -15.8% | [3] -11.6% | [4] 11.9% | [5] -29.1% | [6] 3.95%

CCOC(=O)NC(=O)c1cn(C2CCCCC2)c(=O)[nH]c1=O
inactive: [1] -14.2% | [2] -3.95% | [3] -5.9% | [4] 21.9% | [5] -0.7% | [6] 3.35%

CCCCc1c(O)nc(NCCCC(N)C(=O)O)[nH]c1=O (stereo not given)
inactive: [1] -9.55% | [2] -13.8% | [3] -7.2% | [4] -28.9% | [5] -4.6% | [6] -17.8%

OC(CNc1ncccn1)(Cc1ccccc1)Cc1ccccc1
inactive: [1] 9% | [2] -5.2% | [3] 2.45% | [4] 19.1% | [5] 12% | [6] 21.2%

Cc1ccc(S(=O)(=O)NN(C)C(=O)c2ccccc2)cc1
inactive: [1] -5.95% | [2] -0.75% | [3] 3.05% | [4] -25.2% | [5] 22.8% | [6] -9.05%

CCCCCCCCCCCCCCCCc1c(C)nc(N(C)C)oc1=O
inactive: [1] 18.8% | [2] 23% | [3] -4.4% | [4] 8.2% | [5] 21.1% | [6] 2.25%

CC(=O)OC1C[C@@](C)(O)[C@@]23O[C@@H]2[C@@H]2O[C@]2(C)C3C2OC(=O)C(C)[C@H]12 (stereo not given in full)
inactive: [1] -0.25% | [2] -20.9% | [3] -6.85% | [4] 7.55% | [5] -6.3% | [6] -9.6%

CCN(CC)CCC(=O)c1ccc(OC)cc1
inactive: [1] 7.95% | [2] 16.3% | [3] 2.45% | [4] 23.4% | [5] 7.55% | [6] 8.15%

O=C(O)CNc1ccccc1.[Cu+2]
inactive: [1] -38.5% | [2] -28.1% | [3] -51.5% | [4] 6.95% | [5] -35.9% | [6] -15.8%

O=C(Nc1ccccc1C(=O)N/N=C/c1ccccc1Cl)c1ccccc1Cl
inactive: [1] -36.5% | [2] -14.1% | [3] 5.1% | [4] -25.9% | [5] 0.25% | [6] 4.1%

Cc1nc(-c2nc(C)c(C(=O)NN(C)C)s2)sc1C(=O)NN(C)C
inactive: [1] 28.4% | [2] -7.8% | [3] 23.2% | [4] 23.7% | [5] 3.1% | [6] 22%

CN(C)c1cccc([N+](=O)[O-])c1
inactive: [1] -54.5% | [2] -11% | [3] -44.6% | [4] -32.5% | [5] -35.4% | [6] -48.8%
